Most compounds without a hit are left out; they make up all but 10% or so of the library.
SW480 rereplic: A quantitative high throughput screen for small molecules that induce DNA re-replication in SW480 colon adenocarcinoma cells. 340,000 compounds, 1.8% hits. Potency, µM (series often up to 46.1 µM), without a hit: at the highest dose re-replication activation, actives largely listed as activators. SW480 DNA re-replication, Hoechst DNA content imaging, 48 h; note: % of control where 0% means no effect; nearly all actives have a fitted effect of over 55% in size
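Cells (250 per well) received 23 nL compound or DMSO by pin tool and were kept 48 hr at 37 C, 5% CO2. Nuclei were then stained with Hoechst for 40 min and scanned for DNA content.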
ELG1 repair inh: qHTS screen for small molecules that inhibit ELG1-dependent DNA repair in human embryonic kidney (HEK293T) cells expressing luciferase-tagged ELG1. HEK293T ELG1-luciferase reporter, luminescence, 16 h; DNA damage induced by 5-fluorouridine. Potency, µM (series often up to 46.1 µM), without a hit: at the top dose activity change, negative = inhibition, most hits filed as inhibitors. 330,000 compounds, 2.3% hits. AID 504467, 2011; note: % is set by controls: 0 for no effect and ±100 for the full control effect; nearly all actives have a fitted effect of over 55% in size
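DMSO vehicle served as the neutral condition. Each well held 2,000 cells given 5-fluorouridine plus compound; after 16 hr at 37 °C/5% CO2, ONE-Glo was added and luciferase measured 30 min later.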
MCF10A rereplic: A quantitative high throughput screen for small molecules that induce DNA re-replication in MCF 10a normal breast cells; MCF 10A DNA re-replication, Hoechst nuclear intensity, 48 h; Potency, µM (titrated, usually from 46.1 µM), for inactives: top-dose activity, positive = re-replication, actives largely listed as activators; 350,000 compounds, 2.9% hits; note: % of control where 0% means no effect; nearly all actives have a fitted effect of over 50% in size
VP16 counter: VP16 counterscreen qHTS for inhibitors of ROR gamma transcriptional activity. Drosophila S2 Gal4-VP16 UAS-luciferase, luminescence, 20 h. Potency, µM (titrated, usually from 53.6 µM), inactives show top-dose activity, negative = inhibition, actives largely listed as inhibitors. 310,000 compounds, 3.5% hits;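 note: Gal4-VP16 expression switched on by copper sulfate through the metallothionein promoter; % is set by controls: 0 for no effect and ±100 for the full control effect; nearly all actives have a fitted effect of over 50% in size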
RORg inh: qHTS for inhibitors of ROR gamma transcriptional activity. Nuclear receptor ROR-gamma (Mus musculus), P51450. Drosophila S2 Gal4-RORgamma UAS-luciferase reporter, 20 h. Potency, µM (series often up to 53.6 µM), without a hit: at the highest dose activity change, negative = inhibition, hits mostly inhibitors. 310,000 compounds, 5.4% hits. AID 2551, 2010; note: % is set by controls: 0 for no effect and ±100 for the full control effect; nearly all actives have a fitted effect of over 60% in size
Target sequence (P51450 whole entry, looked up, the tested form may be a part): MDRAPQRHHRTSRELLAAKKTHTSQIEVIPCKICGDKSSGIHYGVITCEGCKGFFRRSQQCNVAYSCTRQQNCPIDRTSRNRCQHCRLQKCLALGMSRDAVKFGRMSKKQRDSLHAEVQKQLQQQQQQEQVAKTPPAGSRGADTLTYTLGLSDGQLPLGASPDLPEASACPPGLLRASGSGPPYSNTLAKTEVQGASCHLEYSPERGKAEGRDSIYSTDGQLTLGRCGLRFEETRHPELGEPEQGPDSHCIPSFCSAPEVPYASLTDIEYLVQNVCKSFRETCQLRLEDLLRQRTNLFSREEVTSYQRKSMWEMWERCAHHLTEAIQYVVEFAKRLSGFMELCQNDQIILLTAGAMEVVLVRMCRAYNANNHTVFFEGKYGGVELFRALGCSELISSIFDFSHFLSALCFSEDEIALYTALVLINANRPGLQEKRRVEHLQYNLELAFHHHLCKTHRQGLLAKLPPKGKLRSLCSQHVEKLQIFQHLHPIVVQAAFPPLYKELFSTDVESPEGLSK
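Drosophila Schneider cells stably carrying a metallothionein-driven Gal4 DBD–ROR gamma fusion and a UAS-Photinus luciferase reporter were exposed to compound for 1 hr, then induced with copper sulfate (700 uM final) for 20 hr at ambient temperature before luminescence reading.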
Numbers without * were called inactive. Calls come from the whole dose curve; as a rule, active = well fitted curve in the direction sought with a large enough effect; inconclusive = small, poorly fitted or top-dose-only effect, or another doubt; inactive = no such curve, though single readings can be large; an effect the other way counts as inactive or inconclusive. Potency is the fitted concentration of half-maximal effect.

How did O=C(CCCNS(=O)(=O)c1cccc2nsnc12)NCCc1ccccc1 do in these assays?
SW480 rereplic: 3%; ELG1 repair inh: inconclusive; MCF10A rereplic: 0%; VP16 counter: -1%; RORg inh: 6%

Results for CCc1ccc(Nc2nnc(SCC(=O)Nc3ccc(C(=O)O)cc3)s2)cc1 ?
SW480 rereplic: -6%; ELG1 repair inh: inconclusive; MCF10A rereplic: -4%; VP16 counter: 7.1µM*; RORg inh: 5µM*

What do the screens show for `O=[N+]([O-])c1cc([N+](=O)[O-])c2nonc2c1Nc1ccc(O)cc1`?
SW480 rereplic: -5%; ELG1 repair inh: -15%; MCF10A rereplic: 1%; VP16 counter: 13µM*; RORg inh: 11µM*

Results for COc1cc(-c2nnc(CSc3nnc(Nc4ccc(Oc5ccccc5)cc4)s3)o2)cc(OC)c1OC ?
SW480 rereplic: 9%; ELG1 repair inh: 7.3µM*; MCF10A rereplic: 12%; VP16 counter: -2%; RORg inh: inconclusive

How did CC(SCc1ccccc1)C(=O)Nc1ccc(F)cc1 (configuration not stated) do in these assays?
SW480 rereplic: 3%; ELG1 repair inh: -7%; MCF10A rereplic: 22%; VP16 counter: -7%; RORg inh: -4%

What do the screens show for `CCOC(=O)c1c(NC(=S)NCc2ccccc2)sc2c1CCN(C(=O)OCC)C2`?
SW480 rereplic: inconclusive; ELG1 repair inh: inconclusive; MCF10A rereplic: inconclusive; VP16 counter: 4.5µM*; RORg inh: 2µM*

Results for CC(=O)Nc1ccc(C(=O)Nc2cccc(S(=O)(=O)N(C)c3ccccc3)c2)cc1 ?
SW480 rereplic: -23%; ELG1 repair inh: inconclusive; MCF10A rereplic: 5%

Results for CNc1nc(N)c([N+](=O)[O-])c(Nc2cccc(F)c2)n1 ?
SW480 rereplic: 18µM*; ELG1 repair inh: inconclusive; MCF10A rereplic: -1%; VP16 counter: -1%; RORg inh: 26%

What do the screens show for `N/C(=N/O)c1nc(N2CCCCC2)nc(N2CCCCC2)n1`?
SW480 rereplic: 4%; ELG1 repair inh: 7%; MCF10A rereplic: 0%; VP16 counter: inconclusive; RORg inh: 8.9µM*

What do the screens show for `C=CCC[C@H](Cc1ccc(F)cc1)C(=O)O[C@H](CNC(=O)[C@@H](CC=C)CC(=O)N(CCO)Cc1ccccc1)c1ccccc1`?
SW480 rereplic: inconclusive; ELG1 repair inh: inconclusive; MCF10A rereplic: 21µM*

How did COc1cc(Cl)c(C)cc1NC(=O)CSC1=NCCS1 do in these assays?
SW480 rereplic: -4%; ELG1 repair inh: -5%; MCF10A rereplic: 27%

Results for CCOC(=O)C1CCN(C(=O)CN2C(=O)CSc3ccc(S(=O)(=O)N4CCOCC4)cc32)CC1 ?
SW480 rereplic: -27%; ELG1 repair inh: 3%; MCF10A rereplic: 1%; VP16 counter: -1%; RORg inh: -28%

Results for CCOC(=O)C(=CNc1cc(C)nn1-c1ccc(Cl)cc1)C(=O)OCC ?
SW480 rereplic: -2%; ELG1 repair inh: inconclusive; MCF10A rereplic: inconclusive; VP16 counter: -4%; RORg inh: 0%

Results for CCCCn1c(N)c(N(CC(C)C)C(=O)c2ccc(N3C(=O)CCC3=O)cc2)c(=O)[nH]c1=O ?
SW480 rereplic: -8%; ELG1 repair inh: -1%; MCF10A rereplic: -3%

How did CCCn1nc(C(=O)NC2CCCCCC2)c2ccccc2c1=O do in these assays?
SW480 rereplic: 0%; ELG1 repair inh: -24%; MCF10A rereplic: 8%

How did O=C(OCc1ccccc1)N1C=CC2CC1c1c(Cl)cccc12 (configuration not stated) do in these assays?
SW480 rereplic: 13%; MCF10A rereplic: 23µM*

What do the screens show for `Cc1cccc(NC(=O)CSc2cccc[n+]2[O-])c1C`?
SW480 rereplic: 2%; ELG1 repair inh: 20%; MCF10A rereplic: 0%

Results for CCOc1ccc(NC(=O)n2ncc3c(C)cccc32)cc1 ?
SW480 rereplic: -6%; ELG1 repair inh: inconclusive; MCF10A rereplic: -7%; VP16 counter: 1.1µM*; RORg inh: 0.45µM*

How did C=C1C(O)C[C@@H](C(C)C)N(CC(C)C)S1(=O)=O (some centres not stated) do in these assays?
SW480 rereplic: -27%; MCF10A rereplic: inconclusive

What do the screens show for `COc1ccc(CC(=O)N(CC2CCCO2)c2nc3ccccc3s2)cc1` (configuration not stated)?
SW480 rereplic: 1%; ELG1 repair inh: inconclusive; MCF10A rereplic: 10%; VP16 counter: -13%; RORg inh: inconclusive

How did COC(=O)[C@@]12CCCCN1[C@H](c1ccc(-c3cccc(Cl)c3)cc1)[C@@H]1C(=O)N(C)C(=O)[C@@H]12 do in these assays?
SW480 rereplic: -1%; ELG1 repair inh: 14%; MCF10A rereplic: 3%

Results for COc1ccc2[nH]c(C(=O)O)c(NS(=O)(=O)c3ccc(C)cc3C)c2c1 ?
SW480 rereplic: -17%; ELG1 repair inh: 3%; MCF10A rereplic: 0%; VP16 counter: 9%; RORg inh: 5%

Results for CCn1c(COc2cccc(C)c2)nc2ccccc21 ?
SW480 rereplic: 4%; ELG1 repair inh: 21%; MCF10A rereplic: 10%; VP16 counter: inconclusive; RORg inh: 10µM*

Results for O=C(/C(=C/O)N=Nc1ccccc1)c1ccco1 ?
SW480 rereplic: inconclusive; ELG1 repair inh: 14%; MCF10A rereplic: 15µM*; VP16 counter: -19%; RORg inh: 17%

Results for CN(c1ccccc1C(=O)Nc1ccc2ccccc2c1)S(C)(=O)=O ?
SW480 rereplic: 0%; MCF10A rereplic: 0%

Results for O=C(Nc1ccc(F)c([N+](=O)[O-])c1)c1ccc2c(c1)C(=O)OC2=O ?
ELG1 repair inh: 13%; VP16 counter: -1%; RORg inh: -4%

Results for COc1cc(NS(=O)(=O)c2ccc(OC)c(C)c2C)c(OC)cc1Cl ?
SW480 rereplic: 5.6µM*; ELG1 repair inh: inconclusive; MCF10A rereplic: inconclusive; VP16 counter: 6.3µM*; RORg inh: inconclusive

Results for COc1ccccc1C(=O)NC(=S)N1CCCc2ccccc21 ?
SW480 rereplic: 9%; ELG1 repair inh: inconclusive; MCF10A rereplic: -20%; VP16 counter: inconclusive; RORg inh: 7.9µM*

How did CCC(C)OC(=O)C1=C(C)O[C@]23OC(N)=C(C#N)[C@]12C(=O)c1ccccc13 (some centres not stated) do in these assays?
SW480 rereplic: -4%; ELG1 repair inh: 3%; MCF10A rereplic: -15%; VP16 counter: -1%; RORg inh: 29%

Source: PubChem
